“And” between values parts separate entries of the source, which are not always exact repeats. Equal entries are not always repeated. Records with an inconclusive call do not appear. The source holds several records for some structures; these can differ, active in one and inactive in another. The source made the active and inactive calls. The calls were made as follows: active = hit-call score of the fitted dose curve at least 0.9, where 1 is the maximum; inconclusive = response in the unintended direction; inactive = score below 0.9.

human Adrenergic, Alpha 2c Receptor (Adra2C), ADRA2C (gene 152), sequence (P18825 whole entry, looked up): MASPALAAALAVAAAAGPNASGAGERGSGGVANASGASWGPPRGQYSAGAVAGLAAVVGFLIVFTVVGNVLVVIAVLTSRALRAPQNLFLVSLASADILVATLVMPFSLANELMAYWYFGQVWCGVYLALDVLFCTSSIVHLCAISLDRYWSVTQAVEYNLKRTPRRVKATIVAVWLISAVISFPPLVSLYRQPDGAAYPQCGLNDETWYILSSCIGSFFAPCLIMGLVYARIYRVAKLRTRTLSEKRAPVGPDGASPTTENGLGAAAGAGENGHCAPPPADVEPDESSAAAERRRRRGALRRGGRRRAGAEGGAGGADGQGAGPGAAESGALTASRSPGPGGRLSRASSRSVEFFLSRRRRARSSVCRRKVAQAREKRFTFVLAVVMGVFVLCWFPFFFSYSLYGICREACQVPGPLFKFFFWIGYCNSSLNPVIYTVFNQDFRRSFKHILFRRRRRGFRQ
human Adrenergic, Beta 1 Receptor (Adrb1), ADRB1 (gene 153), sequence (P08588 whole entry, looked up): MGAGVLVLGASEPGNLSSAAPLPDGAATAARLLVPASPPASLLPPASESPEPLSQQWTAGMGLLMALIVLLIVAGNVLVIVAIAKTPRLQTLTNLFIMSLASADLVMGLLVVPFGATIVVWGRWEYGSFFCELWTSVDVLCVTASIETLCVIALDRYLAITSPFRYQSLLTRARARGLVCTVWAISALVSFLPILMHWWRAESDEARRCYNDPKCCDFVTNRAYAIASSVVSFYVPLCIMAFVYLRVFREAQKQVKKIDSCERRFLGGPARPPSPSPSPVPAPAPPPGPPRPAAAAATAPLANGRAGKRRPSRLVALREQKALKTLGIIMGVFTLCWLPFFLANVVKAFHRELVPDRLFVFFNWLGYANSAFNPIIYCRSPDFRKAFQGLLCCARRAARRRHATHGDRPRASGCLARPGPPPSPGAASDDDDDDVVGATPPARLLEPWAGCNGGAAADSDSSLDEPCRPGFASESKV
Type-1 angiotensin II receptor (Homo sapiens), sequence (P30556 whole entry, looked up): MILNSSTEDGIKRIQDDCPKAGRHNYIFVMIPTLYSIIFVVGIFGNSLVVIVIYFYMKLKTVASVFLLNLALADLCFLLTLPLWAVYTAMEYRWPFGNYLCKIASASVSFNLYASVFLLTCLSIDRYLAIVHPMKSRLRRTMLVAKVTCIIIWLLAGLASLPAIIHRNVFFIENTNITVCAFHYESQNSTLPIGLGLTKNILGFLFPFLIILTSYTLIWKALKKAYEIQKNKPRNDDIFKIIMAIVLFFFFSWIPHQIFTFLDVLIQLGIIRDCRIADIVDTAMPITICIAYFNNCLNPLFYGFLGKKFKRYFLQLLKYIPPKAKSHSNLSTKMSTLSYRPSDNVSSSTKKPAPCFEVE
human Histamine 1 Receptor (H1), HRH1 (gene 3269), sequence (P35367 whole entry, looked up): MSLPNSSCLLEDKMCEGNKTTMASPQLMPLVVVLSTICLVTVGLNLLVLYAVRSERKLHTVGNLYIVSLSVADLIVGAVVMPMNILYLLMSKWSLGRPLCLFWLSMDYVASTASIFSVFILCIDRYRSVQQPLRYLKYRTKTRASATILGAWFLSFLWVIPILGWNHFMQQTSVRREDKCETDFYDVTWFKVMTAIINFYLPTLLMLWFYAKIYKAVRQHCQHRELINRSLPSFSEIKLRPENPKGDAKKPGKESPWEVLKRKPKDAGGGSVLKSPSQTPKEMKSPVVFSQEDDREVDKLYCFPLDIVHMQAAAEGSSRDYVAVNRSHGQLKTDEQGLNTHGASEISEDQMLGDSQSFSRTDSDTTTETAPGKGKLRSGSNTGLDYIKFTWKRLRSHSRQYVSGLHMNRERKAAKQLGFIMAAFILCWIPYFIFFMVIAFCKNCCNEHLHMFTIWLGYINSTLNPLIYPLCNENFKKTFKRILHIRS

One experiment deals with human Adenosine A2a Receptor (AdoRA2a), ADORA2A (gene 135) (UniProt P29274). The experiment in a line: NVS_GPCR_hAdoRA2a: NovaScreen (NVS) G Protein-Coupled Receptor Assay for human Adenosine A2a Receptor (AdoRA2a) (AID 2283256). The essentials: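 Compounds screened in duplicate at 25 uM, with actives followed up in concentration series, for displacement of a radioligand from HEK293-derived receptor protein. Bound counts read by filter scintillation at 1.5 hours, DMSO as baseline.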
human Adenosine A2a Receptor (AdoRA2a), ADORA2A (gene 135), sequence (P29274 whole entry, looked up): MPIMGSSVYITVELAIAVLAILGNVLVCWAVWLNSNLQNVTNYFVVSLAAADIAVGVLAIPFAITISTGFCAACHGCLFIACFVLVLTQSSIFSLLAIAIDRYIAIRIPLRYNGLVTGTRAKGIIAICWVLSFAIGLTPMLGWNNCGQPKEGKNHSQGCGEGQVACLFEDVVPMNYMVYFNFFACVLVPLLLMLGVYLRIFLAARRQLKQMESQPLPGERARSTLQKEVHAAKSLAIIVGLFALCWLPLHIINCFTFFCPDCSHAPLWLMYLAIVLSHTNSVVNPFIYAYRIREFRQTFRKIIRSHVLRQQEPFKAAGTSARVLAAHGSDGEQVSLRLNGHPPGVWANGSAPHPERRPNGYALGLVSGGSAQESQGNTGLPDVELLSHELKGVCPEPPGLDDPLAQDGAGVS
For `COc1nc(NC(C)C)nc(NC(C)C)n1`, the AC50 is 9.33 µM (active). With `CCNc1nc(Cl)nc(NC(C)C)n1`, the AC50 was 4.96 µM (active) and 6.26 µM (active); the compound was called inactive. For `CCOC(=O)CC(SP(=S)(OC)OC)C(=O)OCC` (stereo not given), the AC50 is 5.74 µM (active). On to `CCCN(CCC)c1c([N+](=O)[O-])cc(S(N)(=O)=O)cc1[N+](=O)[O-]`, for which the result was inactive.

As for `Oc1ccccc1-c1ccccc1`, the call was inactive.

For another experiment, the target named is human Adrenergic, Alpha 2A Receptor (Adra2A), ADRA2A (gene 150) (UniProt P08913). The experiment in a line: NVS_GPCR_hAdra2A: NovaScreen (NVS) G Protein-Coupled Receptor Assay for human Adrenergic, Alpha 2A Receptor (Adra2A) (AID 2283257). Put shortly: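 Displacement of a specific radioligand from HT29 membrane protein was counted by filter scintillation after 1 h. Compounds were screened in duplicate at 25 uM, and actives were retested in concentration series. Fitting was positive-direction against DMSO.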
human Adrenergic, Alpha 2A Receptor (Adra2A), ADRA2A (gene 150), sequence (P08913 whole entry, looked up): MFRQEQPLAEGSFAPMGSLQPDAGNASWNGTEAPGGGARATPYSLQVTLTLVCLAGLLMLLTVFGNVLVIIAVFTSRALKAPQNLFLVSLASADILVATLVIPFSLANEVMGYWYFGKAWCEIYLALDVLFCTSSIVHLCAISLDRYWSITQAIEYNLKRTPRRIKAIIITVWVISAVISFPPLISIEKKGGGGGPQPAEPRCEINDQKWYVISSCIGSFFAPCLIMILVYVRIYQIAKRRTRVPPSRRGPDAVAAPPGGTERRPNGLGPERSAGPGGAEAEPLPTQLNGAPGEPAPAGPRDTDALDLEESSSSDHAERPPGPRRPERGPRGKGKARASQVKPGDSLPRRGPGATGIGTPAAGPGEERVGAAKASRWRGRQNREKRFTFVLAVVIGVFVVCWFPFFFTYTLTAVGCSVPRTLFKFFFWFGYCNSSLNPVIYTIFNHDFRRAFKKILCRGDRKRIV
Take `Fc1ccc(Oc2ccnc3cc(Cl)cc(Cl)c23)cc1`: the call was inactive. With `N#CC(CCc1ccc(Cl)cc1)(Cn1cncn1)c1ccccc1` (stereo not given), the result was inactive.

With `CCON=C(CC)C1=C(O)CC(c2c(C)cc(C)cc2C)CC1=O` (stereo not given), the AC50 was 4.3 µM (active). For `O=C(Nc1ccccc1)Nc1ccnc(Cl)c1`, the AC50 was 11.6 µM (active).

Another experiment deals with human Adrenergic, Beta 1 Receptor (Adrb1), ADRB1 (gene 153) (UniProt P08588). Put plainly: NVS_GPCR_hAdrb1: NovaScreen (NVS) G Protein-Coupled Receptor Assay for human Adrenergic, Beta 1 Receptor (Adrb1) (AID 2283258). Put shortly:
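Membranes/protein extracted from human neuroepithelioma cells, radioligand competition binding read by filtration and scintillation 2 h post-dose. Single 25 uM duplicate screen, then concentration-response follow-up; DMSO as negative control.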
On to `COc1ccc(C(c2ccc(OC)cc2)C(Cl)(Cl)Cl)cc1`, for which the outcome was inactive. Same read-out and setting: for `CO/C=C(/C(=O)OC)c1ccccc1Oc1cc(Oc2ccccc2C#N)ncn1` the value was “inactive”. Take `CN(C)C(=S)SSC(=S)N(C)C`: the compound was called inactive.

Consider `C=CCC1=C(C)C(OC(=O)C2C(C=C(C)C)C2(C)C)CC1=O` (stereo not given), for which the call was inactive. As for `C#CCOS(=O)OC1CCCCC1Oc1ccc(C(C)(C)C)cc1` (stereo not given), the compound was classed as inactive.

For another experiment, the target named is human Adrenergic, Alpha 2c Receptor (Adra2C), ADRA2C (gene 152) (UniProt P18825). Put plainly: NVS_GPCR_hAdra2C: NovaScreen (NVS) G Protein-Coupled Receptor Assay for human Adrenergic, Alpha 2c Receptor (Adra2C) (AID 2283259). Put shortly:
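Screened first in duplicate at 25 uM, with actives then run as concentration series. Membranes from Sf9 cells were exposed for 1 h, and displacement of radioligand was counted after filtration, using DMSO as baseline.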
As for `COc1ccc(C(c2ccc(OC)cc2)C(Cl)(Cl)Cl)cc1`, the call was inactive. Take `O=C(Nc1ccccc1)Nc1ccnc(Cl)c1`: the AC50 was 11.2 µM (active).

Regarding `C=CCC1=C(C)C(OC(=O)C2C(C=C(C)C)C2(C)C)CC1=O` (stereo not given), the compound was called inactive.

A further experiment has as its target Type-1 angiotensin II receptor (Homo sapiens) (UniProt P30556). The experiment in a line: NVS_GPCR_hAT1: NovaScreen (NVS) G Protein-Coupled Receptor Assay for human Angiotensin II receptor type 1 (AT1) (AID 2283263). The essentials: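 Hits from a 25 uM duplicate screen (threshold e.g. 30% inhibition) were run in concentration-response with 50 uM top concentration. Displacement of specific radioligand from KAN-TS membrane preparations measured after 3 h by filter scintillation, DMSO as baseline.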
In the case of `CCNc1nc(Cl)nc(NC(C)C)n1`, the result was inactive. Turning to `C=CCC1=C(C)C(OC(=O)C2C(C=C(C)C)C2(C)C)CC1=O` (stereo not given), the compound was classed as inactive. The same measure, in the same setting: for `C#CCOS(=O)OC1CCCCC1Oc1ccc(C(C)(C)C)cc1` (stereo not given) the value was “inactive”.

The next experiment deals with human Histamine 1 Receptor (H1), HRH1 (gene 3269) (UniProt P35367). Put plainly: NVS_GPCR_hH1: NovaScreen (NVS) G Protein-Coupled Receptor Assay for human Histamine 1 Receptor (H1) (AID 2283268). The method, then:
NVS_GPCR_hH1 is a biochemical, single-readout assay that uses extracted gene-proteins in a cell-free assay. Measurements were taken 1 hour after chemical dosing in a 96-well plate.NVS_GPCR_hH1 is one of one assay component(s) measured or calculated from the NVS_GPCR_hH1 assay. It is designed to make measurements of radioligand binding, a form of binding reporter, as detected with scintillation counting signals by Filter-based radiodetection technology.Data from the assay component NVS_GPCR_hH1 was analyzed into 1 assay endpoint. This assay endpoint, NVS_GPCR_hH1, was analyzed in the positive analysis fitting direction relative to DMSO as the negative control and baseline of activity. Using a type of binding reporter, loss-of-signal activity can be used to understand changes in the binding as they relate to the gene HRH1. Furthermore, this assay endpoint can be referred to as a primary readout, because the performed assay has only produced 1 assay endpoint. To generalize the intended target to other relatable targets, this assay endpoint is annotated to the gpcr intended target family, where the subfamily is rhodopsin-like receptor.
Binding assays used specific radioligands (tritiated, iodinated) with non-radioactive competitive displacement ligands in agonist or antagonist protocols (as indicated) and various reference compounds and inhibitors to titrate specific binding to receptors and transporters. Most enzyme assays (CYPs, kinases, phosphatases, proteases, HDACs) used recombinant protein and specific substrates (fluorescence mostly, some colorimetric and radioactive) and inhibitors, followed by a biochemical separation of substrate and product. All assays for the biochemical HTS were initially run in duplicate at a single concentration (10 uM for CYP450 assays and 25 uM for all others). […] Each assay was run with positive and negative controls, and concurrent controls on every plate. The follow-up (secondary) screen tested active chemical-pairs in concentration series, as well as a few additional assays not tested in the primary screen, some selected negative inactives, and several cases re-run in the concentration series for confirmatory purposes.
For `CCNc1nc(Cl)nc(NC(C)C)n1`, the compound was classed as inactive. Still for that read-out and setting: then `COP(=S)(OC)Oc1nc(Cl)c(Cl)cc1Cl`, with “inactive”; and `CC(C)Oc1cc(-n2nc(C(C)(C)C)oc2=O)c(Cl)cc1Cl`, with “inactive”; and `CNC(=S)S`, with “inactive”.

The target in the next experiment is D(1A) dopamine receptor (Homo sapiens) (UniProt P21728). Put plainly: NVS_GPCR_hDRD1: NovaScreen (NVS) G Protein-Coupled Receptor Assay for human Dopamine Receptor D1 (DRD1) (AID 2283269). Put shortly: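 Cell-free competition with radioligand, filter-trapped and scintillation-counted 1 h post-dose, using HEK293-derived human D1 preparation. Duplicate single-point testing at 25 uM first, then concentration series for actives; DMSO served as baseline, loss-of-signal scored.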
D(1A) dopamine receptor (Homo sapiens), sequence (P21728 whole entry, looked up): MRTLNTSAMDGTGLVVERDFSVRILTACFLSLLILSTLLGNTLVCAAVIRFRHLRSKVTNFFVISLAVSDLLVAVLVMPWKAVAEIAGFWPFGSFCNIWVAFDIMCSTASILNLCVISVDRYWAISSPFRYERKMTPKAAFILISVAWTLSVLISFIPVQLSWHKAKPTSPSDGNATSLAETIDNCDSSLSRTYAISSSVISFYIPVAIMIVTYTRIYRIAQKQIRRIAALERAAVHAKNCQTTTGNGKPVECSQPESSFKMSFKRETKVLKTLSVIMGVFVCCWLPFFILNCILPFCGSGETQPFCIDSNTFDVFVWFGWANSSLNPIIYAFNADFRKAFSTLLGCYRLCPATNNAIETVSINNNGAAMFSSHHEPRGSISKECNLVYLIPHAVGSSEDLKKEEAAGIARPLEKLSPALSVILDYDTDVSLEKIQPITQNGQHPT
On to `C=CCC1=C(C)[C@@H](OC(=O)[C@@H]2[C@@H](C=C(C)C)C2(C)C)CC1=O`, for which the AC50 is 25 µM (active).

`COc1ccc(C(c2ccc(OC)cc2)C(Cl)(Cl)Cl)cc1`: the compound was classed as inactive.

As for `CO/C=C(/C(=O)OC)c1ccccc1Oc1cc(Oc2ccccc2C#N)ncn1`, the outcome was inactive. With `CC1COC(Cn2cncn2)(c2ccc(Oc3ccc(Cl)cc3)cc2Cl)O1` (stereo not given), the AC50 was 6.97 µM (active). For `COP(=S)(OC)Oc1nc(Cl)c(Cl)cc1Cl`, the AC50 was 12.6 µM (active).

For the compound `CN(C)C(=S)SSC(=S)N(C)C`, the AC50 was 4.51 µM (active). Take `O=C(Nc1ccccc1)Nc1ccnc(Cl)c1`: the AC50 is 14.5 µM (active). For the compound `CCCCNC(=O)OCC#CI`, the AC50 was 15.3 µM (active) and 9.21 µM (active). On the same count and under the same terms, then `C=CCC1=C(C)C(OC(=O)C2C(C=C(C)C)C2(C)C)CC1=O` (stereo not given), with 41.6 µM (active) and 29.3 µM (active); and `C#CCOS(=O)OC1CCCCC1Oc1ccc(C(C)(C)C)cc1` (stereo not given), with 25 µM (active).

What is called AC50 is the concentration at which the activity in the assay is half-maximal.
